# The list is not random: actives were taken first. Their share in the collection is about 1.6%.
# NALP1 yeast inh – blocks the NALP1 inflammasome reconstituted in yeast; 280,000 compounds, 0.61% hits; inhibition, % at 10 µM; S. cerevisiae NALP1/ASC/caspase-1 growth, X-gal OD620, 72 h; AID 2071; in the data active = inhibition mostly above about 24%, no sharp cut-off; inactive = mostly below about 32%
# PolyA inhibitor – yeast polyadenylation inhibition; S. cerevisiae SKY197-pL101 polyadenylation reporter, beta-gal luminescence; efflux-impaired pdr1/pdr3 knockout yeast; score 100 = 6 SD above DMSO; activity score, % at 12 µM; 300,000 compounds, 0.02% hits;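 active = lowest replicate activity score at least 50, where 100 means six control SD above control mean; inconclusive = lowest score under 50 but half or more replicates reach 50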;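 note: yeast exposed to compound for 9 h at 30 °C; higher score means more reporter readthrough which indicates perturbed polyadenylation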
# MOR-DOR ag-1 – OPRM1-OPRD1 heterodimerization agonism | cells, luminescence | activation, % at 9.3 µM | 340,000 compounds, 0.3% hits | AID 504326;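 note: 0% = vehicle-treated cells and 100% = reference agonist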
# Target sequence (P35372 whole entry, looked up): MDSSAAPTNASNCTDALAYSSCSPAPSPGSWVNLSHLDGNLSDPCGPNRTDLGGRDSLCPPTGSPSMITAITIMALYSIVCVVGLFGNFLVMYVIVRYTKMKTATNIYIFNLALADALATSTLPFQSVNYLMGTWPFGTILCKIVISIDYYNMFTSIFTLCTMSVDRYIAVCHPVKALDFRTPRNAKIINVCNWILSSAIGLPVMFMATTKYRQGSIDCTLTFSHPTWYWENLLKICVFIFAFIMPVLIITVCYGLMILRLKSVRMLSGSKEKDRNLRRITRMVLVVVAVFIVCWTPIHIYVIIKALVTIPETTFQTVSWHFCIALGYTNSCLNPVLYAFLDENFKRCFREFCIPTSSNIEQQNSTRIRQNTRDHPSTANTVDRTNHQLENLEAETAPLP
# Target sequence (P41143 whole entry, looked up): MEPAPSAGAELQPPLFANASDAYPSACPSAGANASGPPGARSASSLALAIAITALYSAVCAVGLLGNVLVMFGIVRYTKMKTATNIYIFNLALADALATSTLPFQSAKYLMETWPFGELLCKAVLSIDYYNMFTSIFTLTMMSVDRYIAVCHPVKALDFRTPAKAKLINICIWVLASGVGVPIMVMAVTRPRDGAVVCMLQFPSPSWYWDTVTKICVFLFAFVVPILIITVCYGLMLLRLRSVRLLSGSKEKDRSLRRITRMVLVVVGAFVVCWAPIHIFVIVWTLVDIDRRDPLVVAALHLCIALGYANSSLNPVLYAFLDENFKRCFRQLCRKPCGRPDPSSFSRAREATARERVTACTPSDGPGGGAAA
# HTR5A inv ag – HTR5A inverse agonism, opioid heterodimer counter-screen; HTR5A cell line, luminescence; inhibition, % at 9.3 µM; 340,000 compounds, 0.083% hits; in the data active = inhibition mostly above about 23%, no sharp cut-off; inactive = mostly below about 18%;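 note: 0% = cells with DMSO and 100% = no-cell wells with DMSO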
# HTR5A ag ctr – activates human HTR5A in OPRM1-OPRD1 agonist counter-screen. HTR5A agonist assay, luminescence, cell-based. activation, % at 9.3 µM. 340,000 compounds, 0.61% hits; in the data active = activation mostly above about 9.5%, no sharp cut-off; inactive = mostly below about 7.6%;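 note: 0% = cells with vehicle only and 100% = reference agonist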
# OPRM1-OPRD1 inv – mu-delta opioid heterodimer inverse agonism; P35372+P41143; cell-based MOR-DOR heterodimer luminescence; inhibition, % at 9.3 µM; 340,000 compounds, 0.21% hits; in the data active = inhibition above about 22%, passing the limit was not always enough;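 note: 0% = cells with DMSO and 100% = wells without cells with DMSO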
# MOR-DOR ag-2 – opioid heterodimer agonism, HTR5A counter-screen. shares compounds with HTR5A ag ctr. activation, % at 9.3 µM. 800 compounds, 13% hits. U2OS counter-screen cells, complementation luminescence, 3 h
# HTR5A ag confirm – HTR5A (human) agonism, confirmation. shares compounds with HTR5A ag ctr. HTR5A agonist cell assay, luminescence. activation, % at 9.3 µM. 800 compounds, 17% hits; in the data active = activation above about 17%;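 note: 0% = cells with vehicle only and 100% = full reference agonist response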
# The depositor's hits bear a star; ? = inconclusive; . = not tested or not shown; ! = not active in a repeat. Cut-off read from the data, not from the text of the source, unless noted: active = activation above about 18%; inactive = the rest.
SMILES,NALP1 yeast inh,PolyA inhibitor,MOR-DOR ag-1,HTR5A inv ag,HTR5A ag ctr,OPRM1-OPRD1 inv,MOR-DOR ag-2,HTR5A ag confirm
COC(=O)c1c(NC(=O)c2ccccc2C(=O)O)sc2c1CCC2,6,-7,-1,-10,20*,7,1,-2
COCCC1CCCCN1C(=O)c1ccc2nc(Cc3ccccc3F)oc2c1 (stereo unspecified),16,14,-1,0,-2,7,.,.
Cc1cc(N2CCC(C)CC2)nc(-c2ccccc2O)n1,30,10,3,9,5,-13,.,.
Cn1c(=O)c2c(O)c([N+](=O)[O-])c(=O)n(C)c2n(C)c1=O,.,-15,.,.,.,.,.,.
O=C1c2cc([N+](=O)[O-])ccc2-c2cc(Br)c(N=C(NO)C(F)(F)F)cc21,.,.,6,-81,21*,-27,19*,0
NS(=O)(=O)c1ccc(NC(=O)Cn2ncc3c2-c2ccccc2OC3)cc1,27,-12,5,-57,19*,-28,0,4
O=C(COC(=O)c1ccc([N+](=O)[O-])o1)Nc1ncc(Cl)cc1Cl,.,.,2,7,-2,-7,.,.
Nc1nc(-c2ccc3c(c2)OCCO3)c(CC(=O)O)s1,1,28,-4,2,-1,18,.,.
O=C(CNc1ccc(F)cc1)N/N=C1\CCCc2ccccc21,10,4,5,-42,16*,-28,8,17*
O=C(COC(=O)C1CC2CCCC(C1)C2=O)NC1CCCCC1 (stereo unspecified),.,.,1,-3,1,-3,.,.
C=CCN(C/C(=N\O)c1sc(C(=O)OCC)nc1C)c1cccc(Br)c1,.,10,7,-59,22*,-44,8,2
COc1ccccc1CC(=O)N1CCC(n2nccc2NC(=O)C2CCOC2)CC1 (stereo unspecified),20,6,-3,-10,-5,17,.,.
O=S(=O)(N/N=C\C=C\c1ccccc1)c1ccc(Cl)cc1,-6,13,8,-106,28*,-43,4,43*
Cc1ccc(-n2c(SCC(=O)N3CCOCC3)nc(O)c(Cc3ccccc3)c2=O)cc1,18,-12,-1,-11,-3,5,.,.
O=C(CCCN1C(=O)/C(=C\c2cccc(Br)c2)SC1=S)Nc1cccnc1,-11,6,3,5,3,-13,.,.
CCN(CC)c1c(-c2ccccc2)c2cc(C)ccc2[nH]c1=O,15,7,2,-68,27*,-12,5,2
COc1ccc(Cl)cc1N(CC(=O)NCCSc1ccccn1)S(=O)(=O)c1ccccc1,6,-2,1,-49,16*,-8,1,18*
Cc1nc(NC(=O)CSc2ccc(-c3nc4ccccc4[nH]3)cn2)sc1C,29,-18,6,-21,17*,-42,3,3
CCOC(=O)C1=C(C)Nc2[nH]c(=O)[nH]c(=O)c2C1c1cccs1 (stereo unspecified),16,-14,-2,6,-2,10,.,.
O=[n+]1c2c(n([O-])c3cc(F)c(N4CCCC4)cc31)CCCC2,0,-2,-2,-35,15*,11,1,40*
COc1ccc2cc3cc(C(=O)NC(C)C)oc3nc2c1,-2,-1,-1,9,0,4,.,.
COC(=O)c1ccc(COC(=O)c2ccc(CS(=O)(=O)c3ccc(C)cc3)cc2)cc1,13,1,2,11,-2,-12,.,.
CCOC(=O)c1ccc(NC(=O)CSc2nnc(-c3cccs3)n2CC)cc1,-2,-4,-1,-9,3,7,.,.
C=CCc1ccccc1OCC(O)CNC(=O)c1ccccc1C(=O)O (stereo unspecified),8,11,1,0,0,-5,.,.
Cc1ccc(C(=O)NCCC(=O)Nc2ccccc2C)cc1,.,-11,-3,10,-3,14,.,.
SMILES,NALP1 yeast inh,PolyA inhibitor,MOR-DOR ag-1,HTR5A inv ag,HTR5A ag ctr,OPRM1-OPRD1 inv,MOR-DOR ag-2,HTR5A ag confirm
Cc1c(CCOC(=O)C2C3CC4CC(C3)CC2C4)sc[n+]1CC(=O)c1ccc(Br)cc1 (stereo unspecified),0,3,2,-42,18*!,-10,18,2
COc1cc(OC)cc(C(=O)Nc2nnc(NC(=S)Nc3ccccc3)s2)c1,4,-17,0,-15,15*,1,2,-3
O=C(c1ccc2c(Cl)c3c(nc2c1)CCCC3)N1CCN(c2ccc(F)cc2)CC1,52,-5,1,-41,16*,-8,5,5
COc1ccc(Cl)cc1NC(=O)NCc1ccccn1,16,-7,-2,-41,17*,13,11,0
COc1ccc(C)cc1NC(=O)CN1CCCN(S(=O)(=O)c2ccc(Br)cc2)CC1,10,-14,-1,-14,5,4,.,.
Cc1c(C(=O)N(Cc2ccccc2Cl)C2CCS(=O)(=O)C2)oc2ccccc12 (stereo unspecified),10,-6,11,5,-2,-66,.,.
COc1ccc(Cn2c(C)nc3oc4cc(OC)ccc4c(=O)c3c2=O)cc1,10,14,-2,-19,16*,10,327*,3
CC(=O)Nc1ccc(S(=O)(=O)N(C)CC(=O)OCC(=O)N(C)c2ccccc2)cc1,10,-12,-4,-16,4,22,.,.
CC(C)(C)/C(O)=C(/C#N)c1nc2ccccc2[nH]1,26,-1,0,7,-3,-1,.,.
O=C(CNC(=O)c1ccco1)Nc1ccc(Cl)cc1,8,-19,-3,-79,21*,13,-2,3
Cn1c(=O)c2ncn(CC(=O)Nc3cccc(-c4nc5ccccc5s4)c3)c2n(C)c1=O,17,.,.,.,.,.,.,.
O=C(Cn1cnc2c(nnn2-c2ccccc2)c1=O)N1CCOCC1,.,-18,-2,-156,28*,10,6,8
Oc1c(C(c2cccs2)N2CCN(c3cccc(Cl)c3)CC2)sc2ncnn12 (stereo unspecified),39,-12,0,6,18*,-1,2,3
COc1ccc(CC(=O)N/N=C/c2sccc2C)cc1,11,12,-3,-7,2,14,.,.
C=CCNC(=O)c1ccccc1NC(=O)C1CC(=O)N(C(C)C)C1 (stereo unspecified),21,3,-1,-2,16*,6,-1,0
CCCCCCCCCC[n+]1cccc2c3ccccc3ccc21,26*,-85,0,5,22*,2,4,5
N#Cc1ccccc1Cn1cc(C#N)c2ccccc21,21,-10,1,8,-2,-4,.,.
COc1ccc([C@@H]2C[C@@H](c3ccccc3)Oc3cc(C)cc(C)c32)cc1,.,19,0,-68,25*,1,3,2
